ChEMBL document CHEMBL3988442, “University of Dundee, Small-Polar-MMV Screening Library” (2021)
For some of these results: Potency and affinity values are given separately.

Legend:
Set-up in all cases: scale not given: direction of the effect not stated beside the values
[1] = target: Protein translocase subunit SecA (Escherichia coli (strain K12)) (UniProt P10408); assay: Assay to Identify E. coli SecA ATPase Inhibitors; format: functional; conditions: 30 µM
[2] = target: T1, Ubiquitin-activating enzyme e1, putative (Leishmania donovani (strain BPK282A1)) (UniProt E9BSI1); assay: Leishmania donovani Ubiquitin Activating Enzyme (LdE1); format: functional; conditions: 30 µM
T1 sequence (whole entry): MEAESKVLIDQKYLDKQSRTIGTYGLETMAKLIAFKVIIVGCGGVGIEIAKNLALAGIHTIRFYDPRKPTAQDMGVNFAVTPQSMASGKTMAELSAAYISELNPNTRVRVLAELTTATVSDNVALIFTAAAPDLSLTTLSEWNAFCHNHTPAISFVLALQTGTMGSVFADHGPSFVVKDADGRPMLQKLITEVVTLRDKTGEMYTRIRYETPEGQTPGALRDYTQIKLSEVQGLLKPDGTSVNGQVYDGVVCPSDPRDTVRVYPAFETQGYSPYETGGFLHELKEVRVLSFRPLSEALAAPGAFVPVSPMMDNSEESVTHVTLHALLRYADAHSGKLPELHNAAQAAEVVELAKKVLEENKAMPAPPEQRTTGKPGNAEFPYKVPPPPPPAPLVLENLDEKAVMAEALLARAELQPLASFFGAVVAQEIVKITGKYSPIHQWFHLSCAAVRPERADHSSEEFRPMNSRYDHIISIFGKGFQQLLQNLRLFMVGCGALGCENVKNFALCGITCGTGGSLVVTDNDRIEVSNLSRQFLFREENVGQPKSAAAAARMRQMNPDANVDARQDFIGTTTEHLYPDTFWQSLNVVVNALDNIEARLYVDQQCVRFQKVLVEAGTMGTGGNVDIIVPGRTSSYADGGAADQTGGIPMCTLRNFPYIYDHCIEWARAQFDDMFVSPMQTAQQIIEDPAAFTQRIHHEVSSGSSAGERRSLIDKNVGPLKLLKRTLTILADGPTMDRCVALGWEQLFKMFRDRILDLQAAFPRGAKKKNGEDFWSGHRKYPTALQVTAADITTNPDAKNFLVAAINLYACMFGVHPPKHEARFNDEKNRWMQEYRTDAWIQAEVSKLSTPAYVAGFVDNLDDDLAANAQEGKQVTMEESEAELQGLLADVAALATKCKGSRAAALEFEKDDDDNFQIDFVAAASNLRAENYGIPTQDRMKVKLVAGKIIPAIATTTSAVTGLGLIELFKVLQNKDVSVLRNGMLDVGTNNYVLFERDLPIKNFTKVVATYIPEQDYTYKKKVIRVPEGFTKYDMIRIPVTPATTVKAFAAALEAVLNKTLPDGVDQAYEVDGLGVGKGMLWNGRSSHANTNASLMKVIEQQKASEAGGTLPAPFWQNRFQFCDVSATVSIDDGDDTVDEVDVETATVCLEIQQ

[3] = target: AMP-activated protein kinase, AMPK (Homo sapiens) (UniProt P54646+O43741+P54619+Q9UGJ0+Q9Y478+Q13131+Q9UGI9); assay: AMP-dependent Kinase enzyme assay. An in vitro enzyme assay that detects ADP turnover that is directly proportional to AMPK activity. This uses naive AMPK that is activated during the assay with MK-8722; format: functional; conditions: 30 µM
[4] = target: Sialic acid-binding Ig-like lectin 9 (Homo sapiens) (UniProt Q9Y336); assay: Hs-Siglec9 ALPHAscreen SOP 20170721; conditions: 10 µM
Sequence of Sialic acid-binding Ig-like lectin 9 (Homo sapiens) (Q9Y336 whole entry): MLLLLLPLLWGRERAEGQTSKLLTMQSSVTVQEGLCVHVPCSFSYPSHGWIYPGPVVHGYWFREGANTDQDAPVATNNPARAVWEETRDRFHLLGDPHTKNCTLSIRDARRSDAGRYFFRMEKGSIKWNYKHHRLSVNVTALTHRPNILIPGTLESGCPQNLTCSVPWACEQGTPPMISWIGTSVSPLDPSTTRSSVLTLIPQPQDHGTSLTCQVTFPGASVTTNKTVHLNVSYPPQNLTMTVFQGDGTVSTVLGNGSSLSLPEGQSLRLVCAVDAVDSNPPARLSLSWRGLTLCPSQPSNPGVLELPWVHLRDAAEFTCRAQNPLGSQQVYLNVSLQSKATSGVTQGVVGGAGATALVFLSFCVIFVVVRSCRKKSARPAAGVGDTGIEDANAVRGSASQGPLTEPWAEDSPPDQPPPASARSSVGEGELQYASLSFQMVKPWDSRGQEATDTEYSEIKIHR

Trypanosoma cruzi = assay: Trypanosoma cruzi phosphomannomutase and mannose-1-phosphate guanylyltransferase assay; format: functional; conditions: 10 µM
[5] = target: T2, Arginase-2, mitochondrial (Homo sapiens) (UniProt P78540); assay: in vitro enzyme assay to detect the production of urea directly proportional to the activity of Arginase II; format: functional; conditions: 33.3 µM; also: in the data most compounds retested in dose-response had high values
T2 sequence (whole entry): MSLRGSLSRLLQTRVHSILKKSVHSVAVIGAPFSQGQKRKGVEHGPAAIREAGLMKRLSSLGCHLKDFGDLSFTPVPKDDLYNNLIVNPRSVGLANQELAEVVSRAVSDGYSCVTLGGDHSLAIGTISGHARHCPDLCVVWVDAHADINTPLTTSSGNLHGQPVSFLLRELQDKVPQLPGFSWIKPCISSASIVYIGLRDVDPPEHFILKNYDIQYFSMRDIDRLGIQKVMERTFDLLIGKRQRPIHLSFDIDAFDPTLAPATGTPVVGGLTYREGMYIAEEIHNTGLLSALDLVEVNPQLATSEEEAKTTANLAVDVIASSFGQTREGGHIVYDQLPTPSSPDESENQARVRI

[6] = target: T3, Proteasome subunit beta (Trypanosoma cruzi) (UniProt O96673); assay: Trypanosoma cruzi proteasome chymotrypsin-like activity (TcProtChymo) assay.; also: in the data most compounds retested in dose-response had high values; format: functional; conditions: 9.37 µM
T3 sequence (whole entry): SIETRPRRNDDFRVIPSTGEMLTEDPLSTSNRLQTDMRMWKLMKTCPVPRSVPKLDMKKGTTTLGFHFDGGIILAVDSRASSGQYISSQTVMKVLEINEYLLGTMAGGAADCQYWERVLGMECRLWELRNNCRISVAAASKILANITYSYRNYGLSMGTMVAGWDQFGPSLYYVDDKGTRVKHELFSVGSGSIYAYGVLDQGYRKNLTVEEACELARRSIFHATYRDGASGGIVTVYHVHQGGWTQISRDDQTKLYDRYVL

Homo sapiens = species: Homo sapiens; assay: To identify inhibition of the IFN signalling (Jak-Stat) pathway via expression of an eGFP reporter gene under the control of an IFN-stimulated response element (ISRE) containing MxA promoter.; format: functional; conditions: 30 µM
[7] = target: T4, Tyrosyl-tRNA synthetase, putative (Trypanosoma cruzi (strain CL Brener)) (UniProt Q4DSP6); assay: Trypanosoma cruzi tyrosyl tRNA synthetase (TcYRS) _High Tyrosine SOP; format: functional; conditions: 30 µM; also: in the data most compounds retested in dose-response had high values
T4 sequence (whole entry): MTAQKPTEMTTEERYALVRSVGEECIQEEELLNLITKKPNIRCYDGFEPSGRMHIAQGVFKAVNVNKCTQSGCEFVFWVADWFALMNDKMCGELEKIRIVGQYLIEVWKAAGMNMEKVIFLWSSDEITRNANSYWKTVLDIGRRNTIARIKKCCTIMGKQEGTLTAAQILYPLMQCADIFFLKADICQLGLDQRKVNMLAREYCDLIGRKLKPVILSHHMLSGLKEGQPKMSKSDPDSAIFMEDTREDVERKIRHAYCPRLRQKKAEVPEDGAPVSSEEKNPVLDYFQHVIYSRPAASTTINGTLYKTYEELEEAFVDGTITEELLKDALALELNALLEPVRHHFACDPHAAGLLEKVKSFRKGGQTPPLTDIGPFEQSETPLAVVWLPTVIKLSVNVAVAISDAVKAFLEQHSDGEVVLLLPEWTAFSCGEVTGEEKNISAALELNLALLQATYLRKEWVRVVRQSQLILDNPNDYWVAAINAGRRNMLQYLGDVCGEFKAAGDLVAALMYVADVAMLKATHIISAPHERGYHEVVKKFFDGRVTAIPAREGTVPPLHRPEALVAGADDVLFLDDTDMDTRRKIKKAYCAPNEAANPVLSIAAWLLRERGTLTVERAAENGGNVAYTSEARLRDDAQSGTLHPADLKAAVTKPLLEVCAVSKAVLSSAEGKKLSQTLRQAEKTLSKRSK

[8] = target: T4, Tyrosyl-tRNA synthetase, putative (Trypanosoma cruzi (strain CL Brener)); assay: Trypanosoma cruzi tyrosyl tRNA synthetase (TcYRS) SOP; format: functional; conditions: 30 µM
[9] = target: Chromo domain-containing protein 1 (Saccharomyces cerevisiae (strain ATCC 204508 / S288c) (Baker's yeast)) (UniProt P32657); assay: ScCHD-1 Enzyme Inhibition Assay; format: functional; conditions: 30 µM; also: in the data most compounds retested in dose-response had high values
Sequence of Chromo domain-containing protein 1 (Saccharomyces cerevisiae (strain ATCC 204508 / S288c) (Baker's yeast)) (P32657 whole entry, the tested form may be a part): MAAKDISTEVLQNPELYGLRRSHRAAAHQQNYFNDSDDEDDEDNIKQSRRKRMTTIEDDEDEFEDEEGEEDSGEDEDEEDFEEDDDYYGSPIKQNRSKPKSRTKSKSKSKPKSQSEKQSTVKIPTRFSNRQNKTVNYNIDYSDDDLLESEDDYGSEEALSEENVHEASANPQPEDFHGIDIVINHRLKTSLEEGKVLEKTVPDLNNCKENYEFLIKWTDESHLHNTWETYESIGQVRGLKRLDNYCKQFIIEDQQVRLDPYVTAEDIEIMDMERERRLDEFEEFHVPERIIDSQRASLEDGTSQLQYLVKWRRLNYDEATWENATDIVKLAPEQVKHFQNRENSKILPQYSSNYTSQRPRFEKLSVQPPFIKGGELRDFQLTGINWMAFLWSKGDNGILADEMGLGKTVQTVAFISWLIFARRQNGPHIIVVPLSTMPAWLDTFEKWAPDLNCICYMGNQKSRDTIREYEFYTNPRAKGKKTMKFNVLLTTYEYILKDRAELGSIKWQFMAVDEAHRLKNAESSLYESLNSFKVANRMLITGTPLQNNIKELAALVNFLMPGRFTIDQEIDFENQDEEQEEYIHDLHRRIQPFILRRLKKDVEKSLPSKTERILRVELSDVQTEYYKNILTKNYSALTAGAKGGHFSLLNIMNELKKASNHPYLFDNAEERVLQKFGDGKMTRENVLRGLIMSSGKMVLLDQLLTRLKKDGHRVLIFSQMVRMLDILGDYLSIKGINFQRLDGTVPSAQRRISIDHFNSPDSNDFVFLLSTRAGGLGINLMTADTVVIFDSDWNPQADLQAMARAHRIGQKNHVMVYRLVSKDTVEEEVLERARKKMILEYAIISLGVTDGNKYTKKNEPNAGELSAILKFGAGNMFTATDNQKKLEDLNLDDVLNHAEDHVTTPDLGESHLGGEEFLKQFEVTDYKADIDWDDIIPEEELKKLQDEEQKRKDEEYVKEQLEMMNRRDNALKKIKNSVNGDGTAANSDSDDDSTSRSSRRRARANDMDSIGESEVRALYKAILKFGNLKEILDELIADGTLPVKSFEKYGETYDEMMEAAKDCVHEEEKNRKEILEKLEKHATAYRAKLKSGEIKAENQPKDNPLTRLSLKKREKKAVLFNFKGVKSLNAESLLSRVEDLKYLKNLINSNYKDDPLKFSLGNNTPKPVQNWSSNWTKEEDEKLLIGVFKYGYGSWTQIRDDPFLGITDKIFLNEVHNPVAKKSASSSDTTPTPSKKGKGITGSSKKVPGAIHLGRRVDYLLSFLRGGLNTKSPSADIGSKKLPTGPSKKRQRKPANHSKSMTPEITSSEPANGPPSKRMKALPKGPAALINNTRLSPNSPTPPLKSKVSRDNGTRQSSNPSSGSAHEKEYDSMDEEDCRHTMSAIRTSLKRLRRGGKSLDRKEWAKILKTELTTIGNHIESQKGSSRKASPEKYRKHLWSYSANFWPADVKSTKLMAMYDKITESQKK

Sequence of Protein translocase subunit SecA (Escherichia coli (strain K12)) (P10408 whole entry): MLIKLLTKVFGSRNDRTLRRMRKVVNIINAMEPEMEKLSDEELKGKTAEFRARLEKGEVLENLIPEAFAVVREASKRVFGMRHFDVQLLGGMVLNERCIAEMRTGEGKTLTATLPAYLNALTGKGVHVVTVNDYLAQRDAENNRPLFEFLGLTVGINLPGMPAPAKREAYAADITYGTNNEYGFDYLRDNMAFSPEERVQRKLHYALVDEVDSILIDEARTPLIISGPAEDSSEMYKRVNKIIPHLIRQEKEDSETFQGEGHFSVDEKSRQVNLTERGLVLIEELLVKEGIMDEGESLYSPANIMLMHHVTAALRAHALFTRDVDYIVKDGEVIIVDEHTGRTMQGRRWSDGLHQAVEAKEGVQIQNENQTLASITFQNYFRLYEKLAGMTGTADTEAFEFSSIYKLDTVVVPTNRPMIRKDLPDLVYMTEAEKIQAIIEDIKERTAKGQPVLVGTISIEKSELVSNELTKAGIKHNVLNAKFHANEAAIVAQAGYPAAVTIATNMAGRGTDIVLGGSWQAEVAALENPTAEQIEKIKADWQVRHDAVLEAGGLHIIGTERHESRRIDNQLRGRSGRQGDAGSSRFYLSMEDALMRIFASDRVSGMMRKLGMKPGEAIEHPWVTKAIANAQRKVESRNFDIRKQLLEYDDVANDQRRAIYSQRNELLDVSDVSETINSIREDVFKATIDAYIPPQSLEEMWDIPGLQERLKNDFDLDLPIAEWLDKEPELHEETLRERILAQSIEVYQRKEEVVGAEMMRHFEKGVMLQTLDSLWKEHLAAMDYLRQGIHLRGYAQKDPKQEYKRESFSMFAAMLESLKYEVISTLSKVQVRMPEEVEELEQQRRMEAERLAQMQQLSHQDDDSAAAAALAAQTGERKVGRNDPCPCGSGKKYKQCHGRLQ

SMILES	Percent Effect [1] [%]	Percent Effect [2] [%]	Percent Effect [3] [%]	Percent Effect [4] [%]	Percent Effect (Trypanosoma cruzi) [%]	Percent Effect [5] [%]	Percent Effect [6] [%]	Percent Effect (Homo sapiens) [%]	Percent Effect [7] [%]	Percent Effect [8] [%]	Percent Effect [9] [%]
CSc1cccc(CN(C)C(=O)C2CC(=O)N(CCN(C)C)C2)c1 (stereo not given)	0.893	10.7	-12.1	4.56	4.38	18.2	18.1	29.9	8.2	16.1	-0.611
CCN1CCCC1CN(CCN(C)C)S(=O)(=O)c1cccc(C#N)c1 (stereo not given)	-5.4	13.7	3.08	5.43	6.27	4.09	8.16	0.578	4.3	10	-4.67
COc1cccc(CNCc2nnc3n2CC(C(F)(F)F)CC3)c1 (stereo not given)	0.608	-2.7	-0.757	8.38	1.27	45.4	5.92	9.33	6.45	16.1	-13
Cc1cc(NC(=O)CN2CCn3c(nnc3C(C)C)C2)no1	-2.36	7.79	2.84	-23.1	2.25	-5.26	16.6	25.4	5.71	25.9	-21.2
Cc1noc(C(C)C)c1C(=O)NS(=O)(=O)c1ccc(Cl)cc1	-5.93	2.63	7.93	1.74	3.8	0	17.9	9.23	6.38	7.79	3.02
CS(=O)(=O)CCSc1cccc(C#N)c1	-3.18	-4.17	-4.21	-5.6	-0.291	-0.442	7.72	7.41	-1.05	0	-0.524
Cc1ccoc1C(=O)N1CCO[C@H]2[C@H](OCCN(C)C)CC[C@@H]21	0.717	5.33	0.186	15.6	-2.7	-56.5	5.98	-12.8	2.08	10	-3.32
COc1c(CNCc2cnn(C)c2)c(C(C)C)nn1C	-4.88	23.7	-11.3	-0.847	3.01	3.45	7.18	-15.7	6.37	21.9	-13.8
CC(C)CCN1CCNC(=O)C1CC(=O)N1CCc2sccc2C1 (stereo not given)	-4.93	0	0.663	4.62	3.44	-15.2	1.17	-17.6	4.3	8.64	1.1
CCNC(=O)N1CCCCC1CCNS(C)(=O)=O (stereo not given)	-1.55	5.41	-3.93	3.76	8.3	-3.33	13.3	6.93	7.94	9.76	-1.52
Cc1nc(CN(C)C2CCN(CC(=O)NC3CCOCC3)C2)no1 (stereo not given)	-1.63	16.2	-9.99	0.0133	-0.836	-3.14	11.1	11.9	5.94	18.3	-5.55
CC(c1ccccc1)n1c(SCC(=O)O)nnc1-c1ccccc1Cl (stereo not given)	-3.8	15.3	-8.09	28.7	4.57	-3.53	9.65	13.3	4.21	12.8	-5.19
O=C(c1cccnc1N1CCOCC1)N1CCCC(n2ccnc2)C1 (stereo not given)	-1.05	18.4	3.79	3.27	-3.76	-1.53	9.36	0.0212	4.41	17.1	-9.1
Cc1nc(CN2CCOC(c3nc(C(C)C)n[nH]3)C2)oc1C (stereo not given)	-1.29	5.06	3.22	7.38	2.74	2.66	1.72	-4.74	3.45	8.86	-3.77
O=C1NCCN1C1CCN(CCc2cccs2)CC1	-7	18.2	-1.15	-8.84	5.78	-3.16	17.5	2.25	5.71	23.5	-17.6
COC[C@@H]1CC[C@H]2[C@H](CCN2C(=O)c2ccncc2F)O1	-5.45	2.7	-0.0287	17.9	2.05	2.73	-4.21	-15.4	5.38	13.6	-2.68
COc1ccc(CNC(=O)NCc2c(C)cc(C)[nH]c2=O)cc1	-5.07	13.2	-3.13	12.1	0.84	-5.04	6.18	-18.2	3.45	13.6	3.42
O=C(NCCn1ccnc1)c1ccn(-c2cccc(F)c2)n1	-6.24	15.8	-0.288	-5.43	-11.1	-0.719	2.28	-0.954	0.493	3.7	-2.98
CSCc1cccc(S(=O)(=O)N2CCC(C)CC2)c1	-5.58	-4	7.56	1.46	-5.5	-5.11	7.39	27.8	-11.6	-10.3	-6.13
CC1=Nc2c(c(=O)[nH]n2C(C)C)C(c2ccc(F)c(F)c2)S1 (stereo not given)	-5.53	-6.67	8.28	12.2	-0.197	1.58	9.8	34	18	20.5	2.07
